# Screens as filed in PubChem BioAssay.
# FGF22 binding-1: binders of recombinant human FGF22 by thermal shift. SYPRO orange fluorescence; percent of sucrose octasulfate shift, DMSO zero. activity (Tm shift, normalised), % at 9.99 µM. AID 651658. 340,000 tested, 1.5% active;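 active means mean Tm shift, scaled 0 neutral to 100 positive control, at about 1.3% or above, every replicate too, limit read from the data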
# ADAM17 inh: ADAM17 inhibition, QFRET primary screen; inhibition, % at 6.95 µM; 370,000 tested, 0.83% active; recombinant ADAM17, EDANS/DABCYL FRET peptide cleavage; P78536;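 active means inhibition above the mean of compounds lying between control limits plus 3 SD, set per campaign, cut at about 8.5% in these data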;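 further: 0% = DMSO-only wells as the low control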
# ADAM10 inh: ADAM10 inhibition, QFRET primary screen | O14672 | recombinant ADAM10, EDANS/DABCYL FRET peptide cleavage, 3 h | inhibition, % at 7 µM | 370,000 tested, 0.62% active | AID 720582;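 active means inhibition above a per-campaign cutoff equal to the mean of compounds falling between control-based bounds plus 3 SD, cut at about 20% in these data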;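 further: 0% = DMSO wells while the 100% control is not disclosed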
# rRNA inh HTS: inhibits bacterial ribosomal RNA function over humanized ribosomes; E. coli WT GFP vs humanized-ribosome RFP mutants, fluorescence, 24 h; active compounds read low; DMSO median 0, no signal -100; GFP signal change (wild-type ribosome), % (no concentration beside the values); 350,000 tested, 1.6% active; AID 720706;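 active means significant combined selectivity score with lowered wild-type GFP, culture density cut under 30%, mutant RFP and density less affected; inactive means any of these conditions unmet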
# KLK7 zymogen act: activators of human kallikrein-7 zymogen; purified proKLK7, EDANS-DABCYL substrate fluorescence; 100% is mature enzyme control, 0% vehicle; activation, % at 7 µM; 370,000 tested, 0.9% active;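 active means activation above the mean of all tested compounds plus 3 SD, computed per campaign excluding outliers beyond control limits, cut at about 13% in these data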
# FGF22 binding-2: FGF22 (human) binding in thermal shift. 1,000 tested, 2% active. shares compounds with FGF22 binding-1. AID 720646. thermal shift activity, °C (ΔTm) at 38 µM. recombinant FGF22 thermal shift, SYPRO orange fluorescence;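 active means fitted rise in melting shift crosses a set limit at or below the top valid dose tested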
# FGF22 TSA: binds human FGF22 shifting its melting temperature. shares compounds with FGF22 binding-1. Thermal shift assay, SYPRO orange, melting temperature shift. Tm shift (activity), % at 38 µM. 50 tested, under 10 active;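 active means compounds whose fitted dose curve of melting temperature shift rises past a set threshold within the tested doses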
# TSA no protein: counter-screen for FGF22 binders: compound-only thermal shift, no protein. AC50, µM (titrated, usually from 38 µM). shares compounds with FGF22 binding-1. AID 743019. 1,000 tested, 2% active. compound-only SYPRO orange thermal shift counter-screen;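 active means rising signal whose fitted curve reaches the 0.54 level within the top valid dose, showing a melting point, actives reach about 13 µM in these data; inactive means the rest, including activity in the opposite direction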; further: value is where the raw curve crosses a fixed level and not half-maximal
# * = called active by the depositor; i = inactive; / = no result given. Shown are actives, neighbours in structure and some others; about 3.8% of the full set was active somewhere.
SMILES,FGF22 binding-1,ADAM17 inh,ADAM10 inh,rRNA inh HTS,KLK7 zymogen act,FGF22 binding-2,TSA no protein,others
O=C(NCC(=O)N(CC1CCCO1)C(C(=O)NC1CCCCC1)c1cccnc1)c1cccs1 (stereo unspecified),18*,-1,-5,7,0,0.14,i,
CCOc1ccc2noc3c2c1C(=O)c1ccccc1-3,/,-2,1,/,12,/,/,
C[C@H](CO)N1C[C@H](C)[C@H](CN(C)Cc2ccccc2)Oc2cc(-c3ccccc3)ccc2S1(=O)=O,/,/,/,-1,/,/,/,
COc1ccc(CC(=O)Nc2cc(S(=O)(=O)N3CCOCC3)ccc2N2CCOCC2)cc1,43*,-4,-5,4,0,/,/,
Cc1ccc(Cl)cc1NS(=O)(=O)c1ccc2c(c1)NC(=O)C(C)C(=O)N2 (stereo unspecified),1.9*,-6,-10,-8,0,0.068,i,
CC(C)(C)[S@@](=O)N1Cc2cc(C(=O)NCc3ccccc3F)nc(-c3cccc(-c4ccncc4)c3)c2[C@H]1CCO,1.9*,/,/,-6,/,-0.14,i,
O=C(Nc1ccc(F)cc1)N[C@H]1CC[C@@H](CCn2cc(-c3ccccc3F)nn2)O[C@@H]1CO,1.7*,/,/,-5,/,0.17,i,
C[C@@H]1CN([C@@H](C)CO)S(=O)(=O)c2ccc(-c3ccc(F)cc3)cc2O[C@@H]1CN(C)C(=O)Nc1ccccc1F,1.7*,/,/,0,/,0.088,i,
CC(C)C#Cc1cnc2c(c1)C(=O)N([C@@H](C)CO)C[C@@H](C)[C@@H](CN(C)C(=O)C1CCC1)O2,0,/,/,0,/,/,/,
CC(C)(C)Nc1nc(Cl)nc(NCCN2CCOCC2)n1,0,-2,1,5,0,/,/,
CC(=O)c1ccc(S(=O)(=O)N2CCN(CC(=O)Nc3ccc(Cl)c([N+](=O)[O-])c3)CC2)cc1,2.6*,-3,4,-6,0,0.023,i,
CC(=O)N(C)C[C@@H]1Oc2cc(C#CCC3CCCC3)ccc2S(=O)(=O)N([C@H](C)CO)C[C@H]1C,0,/,/,-1,/,/,/,
NS(=O)(=O)c1cc(C(=O)NC2CCSc3ccccc32)ccc1Cl (stereo unspecified),1.8*,-1,5,6,0,0.068,i,
COc1cccc(NC(=O)CN(C)C(=O)c2ccc(NC3CC3)c([N+](=O)[O-])c2)c1,2.6*,-5,-1,-8,0,0.12,i,
C[C@H]1CCCCO[C@@H](CN(C)Cc2ccc(C(=O)O)cc2)[C@@H](C)CN([C@@H](C)CO)C(=O)c2cc(NS(=O)(=O)c3cn(C)cn3)ccc2O1,0,/,/,-1,/,/,/,
CCN1CCc2c(sc(NC(=O)c3ccc(S(=O)(=O)N(CC)c4ccccc4)cc3)c2C(N)=O)C1,28*,-2,0,/,-474,0.017,i,
C[C@H]1CN([C@@H](C)CO)C(=O)Cc2cc(NC(=O)Nc3cccc4ccccc34)ccc2O[C@H]1CN(C)C(=O)Nc1ccc2c(c1)OCO2,0,/,/,-2,/,/,/,
O=C(C[C@H]1C[C@H](C(=O)N2CCOCC2)[C@@]2(CCC3CCCC3)c3[nH]c4cc(-c5ccco5)ccc4c3CCN2C1=O)NCC12CC3CC(CC(C3)C1)C2,0,-32,-101,-4,6,/,/,
CCOc1cccc(C(=O)Nc2ccc3[nH]ncc3c2)c1,1.6*,-4,-6,3,0,-0.074,i,FGF22 TSA=0
CC(=O)Nc1cccc(NC(=O)c2ccc3[nH]c(C)c(C)c3c2)c1,1.9*,-2,-1,-4,0,-0.012,i,FGF22 TSA=0
C=CCOc1ccc(Br)cc1/C=N/O,/,-2,-6,/,0,/,/,
CS(=O)(=O)N1CC(=O)N2[C@H](CO)[C@@H](c3ccc(C#CCc4ccccc4)cc3)[C@H]2C1,1.3*,/,/,1,/,0.098,i,
CC(C)C#Cc1ccc([C@H]2[C@@H](CO)N3C(=O)CN(C(=O)C4CCCCC4)C[C@H]23)cc1,1,/,/,6,/,/,/,
O=C(C[C@H]1C[C@H]2c3cc(NC(=O)C4CCOCC4)ccc3O[C@H]2[C@H](CO)O1)NCC1CC1,/,/,/,2,/,/,/,
O=C(O)c1cccc(NS(=O)(=O)c2ccc(-c3ccc(S(=O)(=O)Nc4cccc(C(=O)O)c4)cc3)cc2)c1,21*,0,0,12,0,-0.46,i,
